Inconclusive results are not listed. Some structures have more than one record in an assay (separate samples or runs), and their calls can disagree. Activity calls are given as the source filed them. The call rests on the fitted dose curve; in most records, active means well fitted cell-killing curve with a large enough effect in the repeat runs; inconclusive means weak or mixed curves, or effect the other way; inactive means flat fitted curve, though single readings scatter.
Assay: qHTS assay to identify small molecule antagonists of the androgen receptor (AR) signaling pathway using the MDA cell line in the presence of 0.5 nM R1881 - cell viability counter screen (AID 1259242); further: nearly all actives have a fitted effect of over 45% in size
Details: MDA-kb2 viability, CellTiter-Fluor protease fluorescence, 16 h; series mostly up to 92.4 µM; viability change, negative = cytotoxic: at the top concentration
Text: U.S. Tox21 Program National Center for Advancing Translational Sciences [NCATS] NIH Chemical Genomics Center [NCGC] U.S. Environmental Protection Agency [EPA] National Institutes of Environmental Health Sciences [NIEHS] National Toxicology Program [NTP] U.S. Food and Drug Administration [FDA] Tox21 Assay Overview: Androgen receptor (AR) is an important member of the nuclear receptor family. Its signaling plays a critical role in AR-dependent prostate cancer and other androgen related diseases. Considerable attention has been given in the past decades to develop methods to study and screen for the environmental chemicals that have the potential to interfere with metabolic homeostasis, reproduction, developmental and behavioral functions. Therefore AR binding assay for screening androgen antagonists can be used to identify potential endocrine disruptors. MDA-kb2 cells (from ATCC, deposited by Wilson et al.) were used to screen for AR inhibitors against Tox21 compound libraries. These cells are human breast carcinoma cells that were stably transfected with a luciferase reporter gene under control of the MMTV promoter that contains response elements for both androgen receptor (AR) and glucocorticoid receptor (GR). The current screening for identification of AR inhibitors against Tox21 libraries used lower concentration of (0.5 nM) R1881 as a stimulator. The cytotoxicity of the Tox21 compound libraries against MDA-kb2 cell line was tested by measuring live-cell protease activity using CellTiter-Fluor assay in the same wells.
Tox21 Assay Protocol Summary: MDA-kb2 cells (cells cultured without CO2) were dispensed at 3,000 cells/well in 4 uL of culture medium into white wall/solid-bottom 1536-well plates (Corning Life Sciences, Corning, NY) using a Multidrop Combi (ThermoFisher Scientific, Waltham, MA) dispenser. After the assay plates were incubated at a 37C and 0% CO2 for 5 hr, 23 nL of compounds dissolved in DMSO, positive controls or DMSO only was transferred to the assay plate by a Pintool station (Kalypsys, San Diego, CA). The transfer of compounds was followed by the addition of 1 uL of 0.5 nM (final concentration) agonist (R1881)/culture medium using a Flying Reagent Dispenser (FRD, Aurora Discovery, San Diego, CA). The plates were incubated at 37C and 0% CO2 for 16 hr. For cytotoxicity assay, 1 uL of CellTiter-Fluor reagent (Promega Corporation, Madison, WI) was added to each well using the FRD and after 30 min incubation at 37C and 0% CO2, The fluorescence intensity was measured using ViewLux plate reader (PerkinElmer, Shelton, CT).
On the % scale 0 is the no-effect control and ±100 the full control effect; potency means the concentration at half of the fitted maximal effect.

| SMILES | Potency | viability change, negative = cytotoxic |
| --- | --- | --- |
| COP(=O)(OC)OC(Br)C(Cl)(Cl)Br (stereo not given) | inactive | – |
| CCC1(CC)C(=O)NC(=O)NC1=O | – | -1.39% [at 42.5 µM] (inactive) |
| CCC1(C2=NCCN2)Cc2ccccc2O1 (stereo not given) | – | -6.11% [at 42.5 µM] (inactive) |
| CC[N+]1(CCOC(=O)C(O)(c2ccccc2)c2ccccc2)CCCCC1 | – | 0.0241% [at 42.5 µM] (inactive) |
| CC(C)(C)CC(C)(C)c1ccc(O)cc1 | – | -4.53% [at 42.5 µM] (inactive) |
| COc1cc(CC(C)N)c(OC)cc1Br (stereo not given) | – | -6.16% (inactive) |
| COc1ccc2c(c1OC)C(=O)O[C@H]2[C@@H]1c2cc3c(cc2CCN1C)OCO3 | – | -4.16% [at 42.5 µM] (inactive) |
| C[C@H](N)[C@H](O)c1ccc(O)c(O)c1 | – | 3.27% [at 42.5 µM] (inactive) |
| NP(N)(=O)NC(=O)c1ccc(F)cc1 | – | 4.19% [at 42.5 µM] (inactive) |
| CCCCC#N | – | 5.86% (inactive) |
| CCc1cnc(C2=NC(C)(C(C)C)C(=O)N2)c(C(=O)O)c1 (stereo not given) | inactive | – |
| CCCN(CCC)c1c([N+](=O)[O-])cc(C(C)C)cc1[N+](=O)[O-] | inactive | – |
| CCNC(=O)NC(=O)/C(C#N)=N/OC | – | 1.2% (inactive) |
| CCCCCCCCCCCC[N+](C)(C)CCOc1ccccc1 | 48.6 µM (active) and inactive | – |
| C1CCNCC1 | – | 1.65% (inactive) |
| CC(C)CCCCCCCOC(=O)c1ccccc1C(=O)OCCCCCCCC(C)C | – | 7.71% (inactive) |
| Clc1ccc2ccccc2c1 | – | 0.557% (inactive) |
| CC1(C)[C@H](C(=O)O[C@H](C#N)c2cccc(Oc3ccccc3)c2)[C@@H]1C=C(Br)Br | inactive | – |
| O=C(O)C(F)(F)C(F)(F)C(F)(F)C(F)(F)C(F)(F)F | – | 4.07% (inactive) |
| CC(=O)OC(c1ccccc1)C(Cl)(Cl)Cl (stereo not given) | – | -4.28% (inactive) |

| SMILES | Potency | viability change, negative = cytotoxic |
| --- | --- | --- |
| CNC(=O)Oc1cccc(N=CN(C)C)c1 | – | -15.9% (inactive) |
| Cc1cccc(C)c1NC1=NCCCS1 | – | -0.297% [at 42.5 µM] (inactive) |
| c1ccc2c(c1)sc1ccccc12 | inactive | – |
| C[C@H]1O[C@H](OC2[C@@H](O)[C@@H](O)C(O)[C@H](O)[C@H]2O)[C@@H](N)C[C@@H]1N=C(N)C(=O)O (stereo not given in full) | – | 8.26% (inactive) |
| C[N+]1(CCF)[C@@H]2CC[C@H]1CC(OC(=O)C(O)(c1ccccc1)c1ccccc1)C2 (stereo not given in full) | – | 2.92% [at 42.5 µM] (inactive) |
| CCCCC(CC)CO[N+](=O)[O-] (stereo not given) | – | 2.08% (inactive) |
| C#CC(O)(C=CCl)CC (stereo not given) | – | 2.88% [at 42.5 µM] (inactive) |
| FC(Cl)(Cl)C(F)(Cl)Cl | – | 1.36% (inactive) |
| CN1CC[C@]23c4c5ccc(O)c4O[C@H]2[C@@H](O)C=C[C@H]3[C@H]1C5 | – | 3.75% (inactive) |
| CN1C(=O)CN=C(c2ccccc2)c2cc([N+](=O)[O-])ccc21 | – | -2.91% [at 42.5 µM] (inactive) |
| O=S(=O)(c1ccccc1)c1ccccc1 | – | 0.849% (inactive) |
| CCOC(=O)c1cn2nc(OP(=S)(OCC)OCC)cc2nc1C | – | -1.82% (inactive) |
| CC(Oc1cccc(Cl)c1)C(=O)O (stereo not given) | – | -1.52% (inactive) |
| O=C(NC(=O)c1cc(F)c(F)cc1Cl)Nc1cc(F)ccc1N1CCC(C(=O)O)CC1 | – | 0.424% [at 42.5 µM] (inactive) |
| ClCc1ccccc1Cl | – | 3.31% (inactive) |
| O=C1NC(=O)C(=O)C(=O)N1 | – | -0.729% (inactive) |
| Cc1nc(N(C)C)nc(OC(=O)N(C)C)c1C | – | -0.243% (inactive) |
| O=C=NC1CCCCC1 | – | -0.935% (inactive) |
| C#C[C@]1(O)CC[C@H]2[C@@H]3CCC4=CC(=O)CCC4=C3C=C[C@@]21CC | – | -0.729% [at 42.5 µM] (inactive) |
| O=C(N[C@H]1CN2CCC1CC2)c1ccc2c(c1)OCCO2 | – | -3% (inactive) |

— PubChem BioAssay (Tox21)
